Rows were chosen to be rich in hits. Some 9.2% of all compounds tested hit in one or more screens of this group.
NPC1 prom act: activators of NPC1 promoter | actives 2.4% (n = 320,000) | Potency, µM (titrated, usually from 9.22 µM), for inactives: top-dose activation, actives largely listed as activators | Huh7 NPC1 promoter luciferase reporter, 24 h; note: % of control where 0% means no effect; nearly all actives have a fitted effect of over 60% in size
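Cells: Huh7 expressing luciferase under the NPC1 promoter, 1500/well. Seeded 2 h, compound added, incubated 24 h at 37 °C. Luciferase reagent, 10 min ambient, then luminescence.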
FLuc modulator: inhibits or activates purified firefly luciferase, miR-21 counter-screen | actives 6.9% (n = 360,000) | purified FLuc, Km substrates, luminescence inhibition | Potency, µM (titrated, usually from 57.5 µM), for the others: at the top dose activity change, negative = inhibition, most hits filed as inhibitors | AID 588342;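 note: plate controls were vehicle for no effect and reference inhibitor for full effect; nearly all actives have a fitted effect of over 55% in size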
Target sequence (P08659 whole entry, looked up): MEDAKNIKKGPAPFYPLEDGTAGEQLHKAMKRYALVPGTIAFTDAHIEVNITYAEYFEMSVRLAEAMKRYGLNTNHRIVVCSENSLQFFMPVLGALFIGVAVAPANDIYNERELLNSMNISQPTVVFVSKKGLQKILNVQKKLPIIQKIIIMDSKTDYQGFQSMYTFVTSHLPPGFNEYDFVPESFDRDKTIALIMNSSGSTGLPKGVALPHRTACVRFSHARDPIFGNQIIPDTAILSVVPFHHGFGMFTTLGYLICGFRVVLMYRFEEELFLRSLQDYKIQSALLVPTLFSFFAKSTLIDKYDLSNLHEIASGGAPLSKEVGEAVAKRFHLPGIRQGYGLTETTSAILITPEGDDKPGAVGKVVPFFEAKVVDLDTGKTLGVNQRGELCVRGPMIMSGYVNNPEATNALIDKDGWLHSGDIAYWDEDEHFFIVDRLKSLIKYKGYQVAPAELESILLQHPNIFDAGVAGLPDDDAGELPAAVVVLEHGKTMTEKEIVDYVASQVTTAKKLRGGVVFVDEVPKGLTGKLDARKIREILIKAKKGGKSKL
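Purified P. pyralis luciferase (10nM final) with 10uM D-luciferin and 10uM ATP (Km levels) in 50mM Tris acetate pH 7.5, 10mM Mg acetate, 0.01% Tween-20, 0.05% BSA; qHTS 6-point titration, ~60 µM downward; luminescence read.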
ELG1 repair inh: ELG1-dependent DNA repair inhibition. HEK293T ELG1-luciferase reporter, luminescence, 16 h; DNA damage induced by 5-fluorouridine. Potency, µM (highest dose often 46.1 µM), for inactives: at the highest dose activity change, negative = inhibition, usual class: inhibitors. actives 2.3% (n = 330,000); note: % is set by controls: 0 for no effect and ±100 for the full control effect; nearly all actives have a fitted effect of over 55% in size
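DMSO vehicle served as the neutral condition. Each well held 2,000 cells given 5-fluorouridine plus compound; after 16 hr at 37 °C/5% CO2, ONE-Glo was added and luciferase measured 30 min later.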
ELG1 genotox: inducers of genotoxicity in HEK293T ELG1-luciferase cells; HEK293T ELG1-luciferase reporter, luminescence, 16 h; Potency, µM (series often up to 46 µM), inactives show at the highest dose activity change, positive = activation, most hits filed as activators; actives 1.3% (n = 330,000); note: % of control where 0% means no effect; nearly all actives have a fitted effect of over 60% in size
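Quantitative HTS format in 1536-well plates. HEK293T ELG1-luciferase reporter cells receive test compound and are incubated 16 hr at 37 °C, 5% CO2; ONE-Glo added, 30 min room temperature, then luminescence read.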
Rab9 prom act: activates the Rab9 promoter | Huh7 Rab9 promoter-luciferase reporter, luminescence, 24 h | Potency, µM (titrated, usually from 9.22 µM), without a hit: top-dose activation, negative = inhibition, usual class: activators | actives 2.8% (n = 320,000) | AID 485297; note: % of control where 0% means no effect; nearly all actives have a fitted effect of over 60% in size
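Huh7 cells stably carrying a Rab9 promoter-luciferase reporter, 1500 cells per well in OP-MEM I with 10% FBS, treated with compound 24 hours at 37C. Luciferase activity read by luminescence after 10 minutes with Amplite reagent.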
SMN2 splice up: enhancers of SMN2 splice variant expression; actives 2.8% (n = 210,000); Potency, µM (doses to about 46.1 µM), inactives show at the highest dose activity change, positive = activation, actives largely listed as activators; AID 1458; HEK293 SMN2-luciferase splicing reporter, luminescence, 30-36 h; note: % of control where 0% means no effect; nearly all actives have a fitted effect of over 55% in size
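HEK293 cells carry an SMN2 […]–luciferase reporter in which exon 7 inclusion puts luciferase in frame. Cells were plated 10-12 h before compound addition, then incubated 30-36 h at 37C. ONE-Glo luminescence was read; sodium butyrate at 4.5 mM final served as control.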
Numbers without * were called inactive; ? = inconclusive; . = no result shown; [ ] = dose if it differs, or a comment. Calls come from the whole dose curve; as a rule, active = well fitted curve in the direction sought with a large enough effect; inconclusive = small, poorly fitted or top-dose-only effect, or another doubt; inactive = no such curve, though single readings can be large; an effect the other way counts as inactive or inconclusive. Potency is the fitted concentration of half-maximal effect.

SMILES | NPC1 prom act | FLuc modulator | ELG1 repair inh | ELG1 genotox | Rab9 prom act | SMN2 splice up
Cc1nn(-c2ccccc2)c(Cl)c1/C=N/Nc1nncc(=O)[nH]1 | 3% | 15µM* | -1% | 11% | -2% | .
CC(C)(C)OC(=O)C[C@H]1C/C=C\C[C@H](CC(=O)NCCO)C(=O)NC[C@H](c2ccccc2)OC1=O | . | . | ? | 3% | . | .
CCOc1ccc(NC(=O)C2CCCN(S(=O)(=O)c3c(C)noc3/C=C/N(C)C)C2)cc1 (stereo not given) | . | -2% | . | . | . | 7%
Cc1ccc(-c2cc3nc(-c4ccccc4)cc(N4CCC5(CC4)OCCO5)n3n2)cc1 | 3% | 0% | -30% | -3% | -3% | -12%
O=c1c2c3c(sc2nc2n1CCC2)CCCC3 | -5% | 1% | 21% | 0% | 2% | .
COc1ccc(N2CCN(C(CNS(C)(=O)=O)c3ccco3)CC2)cc1 (stereo not given) | -1% | -1% | 9% | -7% | 5% | 0%
CCc1ccc(C(=O)Nc2ccc3c(c2)n(C)c(=O)n3C)cc1 | -4% | 15µM* | ? | 18µM* | ? | .
Cc1nc2ccccc2c2oc(C(=O)N3CCN(C4CCCCC4)CC3)cc12 | -6% | 2% | 7.3µM* | -4% | -15% | -53%
C=CCN(c1ccccc1OC)S(=O)(=O)c1ccc(Cl)c(C(=O)Nc2ccc(N3CCOCC3)cc2)c1 | -15% | -8% | 7.3µM* | 1% | 1% | -23%
Cc1cc2nc([C@H](C)C(=O)c3ccc(Cl)cc3)c(=O)[nH]c2cc1C | . | . | . | . | . | 3.5µM*
CC(C)(C)OC(=O)NCCCCCNC(=O)c1nc[nH]c1C(=O)NCc1ccc(CNC(=O)OC(C)(C)C)cc1 | . | . | 6.5µM* | -7% | . | .
Cc1ccccc1OCc1nc2c3c(ncn2n1)-c1ccccc1CC31CCCC1 | -6% | 0% | -10% | 2% | 0% | -32%
CN(C)c1ccc(N=Nc2ccccc2C(=O)OCC(=O)N2CCCC2)cc1 | 15% | 2.1µM* | ? | 9% | 0% | ?
Cc1ccc(N(C)S(=O)(=O)c2c[nH]c3ccc([N+](=O)[O-])cc23)cc1 | -6% | 0% | -2% | -2% | -1% | .
O=C1N=C(N2CCOCC2)S/C1=C1\C(=O)N(Cc2ccccc2)c2ccccc21 | 2.8µM* | 0.67µM* | ? | ? | 1.6µM* | 27%
CCCOc1ccc(-c2nnn(CC(=O)N3CCCCC3)n2)cc1 | 1% | 17µM* | 0% | -6% | -2% | .
O=C(CNC(=O)C1CCCCC1)Nc1cc(Cl)cc(Cl)c1 | 1% | 2% | 6% | -4% | -9% | 22%
COc1ccc(Cl)cc1NC(=O)Nc1ccccc1C(N)=O | -6% | -3% | 0% | 6% | -3% | -19%
Cc1ccc(C)c(N(CC(=O)Nc2ccc(-c3nc4ccc(C)cc4s3)cc2)S(C)(=O)=O)c1 | 9% | -17% | 10% | 1% | -2% | 26%
CCOC(=O)Nc1nnc(/C=C/c2ccc(OC)cc2)s1 | 8% | 13µM* | ? | 16% | 0% | 7%
S=C(Nc1ccc2c(c1)OCO2)Nc1ccc2c(c1)OCO2 | 5% | ? | 27% | 7% | 7% | 9%
CCCCC(=O)Nc1ccc(C(=O)NNC(=O)c2ccc(C)c(Br)c2)cc1 | 0% | 2% | 16% | ? | -2% | .
CCS(=O)(=O)N1CCCc2cc(C(=O)Nc3cccc(C(C)=O)c3)ccc21 | . | -6% | . | . | . | .
COC(=O)c1cccc(NC(=O)c2ccc3c(c2)C(=O)N(CC2CCCO2)C3=O)c1 (stereo not given) | 3% | 24µM* | -21% | 0% | 0% | 13%
CCCn1nc(C(=O)Nc2ccc3nc(N4CCOCC4)sc3c2)ccc1=O | -10% | -18% | 16µM* | -11% | -19% | .
O=C(CSc1nc(-c2ccccc2)cc(C(F)(F)F)n1)c1cccc([N+](=O)[O-])c1 | 0% | 0% | 18µM* | -1% | 1% | -3%
